Only some compounds are listed: those with a hit (about 5.3% of all), similar ones and a draw of the others.
ALR H2O2 inh = human ALR oxidase inhibition via reduced H2O2. AID 485317. actives 3.8% (n = 290,000). purified ALR, DTT oxidation, H2O2 HRP-luminol luminescence. inhibition, % (concentration not given with the values);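 active = mean replicate inhibition above about 79%, with every replicate also reaching it, limit read from the data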
Target sequence (P55789 whole entry, looked up): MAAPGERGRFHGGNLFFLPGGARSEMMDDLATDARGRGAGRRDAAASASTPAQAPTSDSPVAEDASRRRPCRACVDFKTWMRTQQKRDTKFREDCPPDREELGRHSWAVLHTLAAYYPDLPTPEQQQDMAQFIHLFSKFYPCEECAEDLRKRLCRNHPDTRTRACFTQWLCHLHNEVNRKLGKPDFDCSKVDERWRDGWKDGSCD
PfM18AAP inh = PfM18AAP enzyme inhibition. AID 1822. actives 1.2% (n = 290,000). recombinant PfM18AAP, H-Glu-NHMec fluorogenic cleavage. inhibition, % at 7.35 µM;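 active = inhibition above the campaign mean inhibition over all tested compounds plus 3 SD, cut at about 28% in these data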;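 also: 0% = plate median of test compound wells and 100% = 2 mM ZnCl2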
Mot1-301 SUMO = blocks SUMOylation pathway, rescuing yeast Mot1-301 growth. S. cerevisiae Mot1-301 growth rescue, ATP luminescence, 38.5C; percent above DMSO median, 100 means doubled. growth rescue, % at 18.8 µM. actives 1% (n = 320,000);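 active = every valid replicate shows activation above 250% relative to neutral control wells; inactive = the rest, any valid replicate at or below 250%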;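 also: OY570 slx delta 5 strain wells were the positive control but not used for scaling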
HIF act = HIF pathway transcriptional activation; U2OS HRE-luciferase reporter, luminescence; normalized: DMSO 0%, desferrioxamine 100%; activation, % at 7.5 µM (by protocol); actives 0.32% (n = 300,000); AID 1910;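 active = mean activation of at least 10% of the iron chelator positive control signal, with at least half of replicates also reaching 10%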
* = called active by the depositor.

`CN(C)S(=O)(=O)c1cccc(NC(=O)CSc2nnnn2-c2ccccc2)c1` gave PfM18AAP inh -0.3, Mot1-301 SUMO 2.1 and HIF act 0.0.
`O=C(COc1ccccc1Cl)Nc1ccc2oc(=O)ccc2c1` gave PfM18AAP inh -2.9, Mot1-301 SUMO -8.4 and HIF act 1.6.
For NC(=O)c1cc(N)ccc1N1CCCC1 the results were ALR H2O2 inh 82.8*, PfM18AAP inh 9.3, Mot1-301 SUMO 4.4 and HIF act -1.3.
For CCCCNc1c(-c2ccc(-c3ccc(C(C)=O)cc3)c(OC)c2)nc2cnccn12 the results were Mot1-301 SUMO 30.8 and HIF act 0.2.
`O=C(COc1ccc(OCc2ccccc2)cc1)NN=C1CCCC1` gave PfM18AAP inh 0.1, Mot1-301 SUMO -5.6 and HIF act 0.2.
COc1ccccc1CNC(=O)CN(c1ccc(C)cc1)S(=O)(=O)c1c(C)noc1C was read as ALR H2O2 inh -6.4, PfM18AAP inh 3.6, Mot1-301 SUMO -0.2 and HIF act -0.6.
For CCOC(=O)c1ccc(S(=O)(=O)Nc2nc3cc(S(=O)(=O)NC4=NCCCCC4)ccc3s2)cc1 the results were ALR H2O2 inh 97.4*, PfM18AAP inh -17.7, Mot1-301 SUMO -14.5 and HIF act -2.0.
Screening Cc1oc(-c2ccccc2F)nc1CS(=O)CC(=O)NCc1ccc(F)cc1 (configuration not stated) returned ALR H2O2 inh 98.6*, PfM18AAP inh -4.7, Mot1-301 SUMO 179.8 and HIF act -0.2.
Screening CCC(=O)Nc1ccc(C(=O)CSc2nnc(-c3cccnc3)o2)cc1 returned ALR H2O2 inh 54.2, PfM18AAP inh -1.4, Mot1-301 SUMO 2.6 and HIF act 0.3.
For CC[C@@]12C(=O)N(c3cccc(Cl)c3)C(=O)N1[C@H](c1ccc(Br)cc1)[C@@H]1C(=O)N(C(C)(C)C)C(=O)[C@@H]12 the results were Mot1-301 SUMO 14.3 and HIF act 1.5.
Screening CCN(CC)S(=O)(=O)c1cccc(-c2cn3cc(C)ccc3n2)c1 returned ALR H2O2 inh 60.8, PfM18AAP inh -9.5, Mot1-301 SUMO 2.9 and HIF act 2.6.
COC(=O)c1sc(NC(=O)c2cc(-c3ccccc3)nc3ccccc23)c(C#N)c1C was read as ALR H2O2 inh -1.7, PfM18AAP inh 45.4*, Mot1-301 SUMO 8.0 and HIF act 1.1.
`Cc1c(Cl)c(=O)oc2cc(OCC(=O)NCc3cccs3)ccc12` gave ALR H2O2 inh -3.5, PfM18AAP inh -1.9, Mot1-301 SUMO -3.9 and HIF act -0.1.
Screening CCOc1ccccc1NC(=O)CN1C(=O)C(C)SC(C)C1=O (configuration not stated) returned PfM18AAP inh -3.2, Mot1-301 SUMO -18.9 and HIF act -0.2.
`COc1ccc(/C=N/NC(=O)C(=O)/C=C2\NC3(CCCC3)Cc3ccccc32)cc1` gave ALR H2O2 inh -3.6, PfM18AAP inh 7.6, Mot1-301 SUMO 18.3 and HIF act 0.0.
COCCn1c(CCC(=O)O)ccc1-c1cccs1 was read as ALR H2O2 inh 81.4*, PfM18AAP inh 4.6, Mot1-301 SUMO -5.2 and HIF act 0.3.
For COc1cccc(CN2CC(C(=O)NCCOc3ccccc3)CCC2=O)c1 (configuration not stated) the results were ALR H2O2 inh 1.1, PfM18AAP inh -1.4, Mot1-301 SUMO 427.6 and HIF act 2.3.
For COc1ccc(OCC(=O)Nc2ccc(S(=O)(=O)N3CCCC3)cc2)cc1 the results were ALR H2O2 inh -7.9, PfM18AAP inh 4.8, Mot1-301 SUMO 14.1 and HIF act 0.2.
FC(F)(F)c1ccc2c(c1)NCC1CCCN21 (configuration not stated) was read as ALR H2O2 inh 97.8*, PfM18AAP inh 15.1, Mot1-301 SUMO 0.6 and HIF act -0.8.
For CC1CCCCC1NC(=O)COc1ccccc1C#N (configuration not stated) the results were ALR H2O2 inh -2.1 and Mot1-301 SUMO -0.9.
For CCn1ncc(C2=NOC(C(=O)Nc3cccc(C(C)=O)c3)C2)c1C (configuration not stated) the results were ALR H2O2 inh 97.4*, PfM18AAP inh 0.2, Mot1-301 SUMO 3.2 and HIF act 0.0.
For CCCOC(=O)c1c(NC(=O)CCC(=O)O)sc2c1CCCCC2 the results were ALR H2O2 inh 89.2*, PfM18AAP inh 8.0, Mot1-301 SUMO 3.3 and HIF act -0.2.
`Cc1ccc(C(=O)N2CCOCC2)cc1[N+](=O)[O-]` gave ALR H2O2 inh -13.2, PfM18AAP inh 6.2, Mot1-301 SUMO -10.0 and HIF act 0.0.
`CC(=O)Nc1ccc(SC[C@H](c2ccccc2)N2CCN(CCc3ccccc3)CCC2=O)cc1` gave ALR H2O2 inh 98.0*, Mot1-301 SUMO -14.5 and HIF act -1.2.

Bioassay records: PubChem BioAssay, several laboratories
